# For some of these results: Measured potencies and affinities stand elsewhere. The source made the active and inactive calls.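 How the source made its calls, unless noted: active means at least 20% inhibition of 6-phosphogluconate dehydrogenase activity; inactive means the rest.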
# Tests used:
# [1] = blockers of polyQ-driven CASP3 activation – cell-based (AID 1583); details: polyglutamine-induced caspase-3 activation, cell assay; stronger effect = higher value;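 tested at 10 µM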
# [2] = yeast 75Q aggregation reduction – 75Q-TubU reporter (AID 1593); details: Yeast 75Q polyglutamine aggregation reporter
# [3] = restoration of touch response, mutant HTT neurons – whole organism, C. elegans mechanosensory neurons, N-terminal huntingtin (AID 1599); details: C. elegans polyQ-huntingtin mechanosensory neurons, stronger effect = higher value
# [4] = blockers of cytochrome c efflux from mitochondria – biochemical, purified mitochondria (AID 1603); details: stronger effect = lower value;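 further: mouse liver mitochondria challenged with calcium chloride; signal normalized to the plate average as 100%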
# [5] = polyglutamine aggregate formation blockers (AID 1604); details: polyglutamine-induced protein aggregation inhibition assay; stronger effect = higher value; tested at 2.5 µM
# [6] = glutamate transport activators, MN-1 cells, MN-1 cell line (AID 1612); details: MN-1 motor neuron cells, stronger effect = higher value;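 further: tested at 1 µM final; 0% = mean of DMSO vehicle wells on each plate; positive means more glutamate uptake than control and negative means less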
# [7] = 75Q-TubH aggregate inhibition, S. cerevisiae, yeast (AID 1616); details: S. cerevisiae 75Q-TubH polyglutamine aggregation suppression; stronger effect = higher value
# [8] = target: 6-phosphogluconate dehydrogenase, decarboxylating (Homo sapiens) (UniProt P52209); assay: inhibition of human phosphogluconate dehydrogenase – biochemical, recombinant enzyme, NADPH absorbance, primary screen (AID 1159550); details: recombinant 6PGD, NADPH absorbance 341 nm; at 10 µM; stronger effect = higher value
# [9] = EMT-state selective cytotoxicity in co-culture – imaging, PC-3E GFP, TEM4-18 mCherry, primary screen (AID 1345086;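 active means compounds killing one labelled cell type while sparing the other, by normalised counts and ratio limits, not self-fluorescent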;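 on all read-outs here: cells exposed to compound for 72 h before imaging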;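 on red/green cell ratio (normalised): normalised mesenchymal count divided by normalised epithelial count so high means epithelial killing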); details: PC-3E GFP / TEM4-18 mCherry co-culture, imaging cell counts, at 1 µM; for red/green cell ratio (normalised): actives lie on both sides
# [10] = test system: Aerobactin synthetase IucA (Klebsiella pneumoniae hvKP1); assay: IucA enzyme inhibition, primary screen, biochemical, Spectrum library (AID 1346200; call rule not given here;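 further: 100% = wells without compound and 0% = wells lacking enzyme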); details: malachite green pyrophosphate, A620, at 8 µM, stronger effect = lower value
# [11] = target: Mitogen-activated protein kinase 7 (Homo sapiens) (UniProt Q13164); assay: Gal4-ERK5 driven luciferase induction – cell-based, HTS, primary screen (AID 1508626;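 active means luciferase signal above three times the same-plate solvent-only control wells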;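 further: luciferase driven by Gal4-ERK5 fusion binding five Gal4 sites before minimal TATA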); details: HeLa Gal4-ERK5 transactivation, 18 h, at 5 µM, stronger effect = higher value
# [12] = measured here: epithelial PC-3E GFP cell survival
# [13] = measured here: mesenchymal TEM4-18 mCherry cell survival
# [14] = counts scaled to control wells, 1 = unselective
# Sequence of Mitogen-activated protein kinase 7 (Homo sapiens) (Q13164 whole entry, looked up, the tested form may be a part): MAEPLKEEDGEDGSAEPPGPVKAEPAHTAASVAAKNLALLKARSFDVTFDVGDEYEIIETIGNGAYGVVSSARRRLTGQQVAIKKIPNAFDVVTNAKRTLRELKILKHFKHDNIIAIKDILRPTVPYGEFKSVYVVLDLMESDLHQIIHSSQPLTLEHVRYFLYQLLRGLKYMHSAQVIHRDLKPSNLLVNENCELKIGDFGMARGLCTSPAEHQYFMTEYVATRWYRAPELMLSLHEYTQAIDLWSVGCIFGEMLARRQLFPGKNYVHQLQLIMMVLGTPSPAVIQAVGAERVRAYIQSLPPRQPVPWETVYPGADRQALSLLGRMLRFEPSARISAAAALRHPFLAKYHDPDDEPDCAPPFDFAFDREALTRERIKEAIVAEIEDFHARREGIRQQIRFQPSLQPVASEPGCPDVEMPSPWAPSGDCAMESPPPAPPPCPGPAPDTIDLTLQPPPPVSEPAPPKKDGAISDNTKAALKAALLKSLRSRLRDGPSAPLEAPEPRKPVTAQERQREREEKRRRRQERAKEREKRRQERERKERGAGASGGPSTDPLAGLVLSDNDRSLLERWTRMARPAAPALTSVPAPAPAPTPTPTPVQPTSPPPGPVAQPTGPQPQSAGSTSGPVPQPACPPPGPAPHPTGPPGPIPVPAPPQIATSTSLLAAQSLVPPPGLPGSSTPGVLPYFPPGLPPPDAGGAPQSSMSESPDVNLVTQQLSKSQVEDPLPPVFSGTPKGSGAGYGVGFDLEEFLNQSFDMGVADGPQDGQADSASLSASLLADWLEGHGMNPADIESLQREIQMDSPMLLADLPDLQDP
# Sequence of 6-phosphogluconate dehydrogenase, decarboxylating (Homo sapiens) (P52209 whole entry, looked up): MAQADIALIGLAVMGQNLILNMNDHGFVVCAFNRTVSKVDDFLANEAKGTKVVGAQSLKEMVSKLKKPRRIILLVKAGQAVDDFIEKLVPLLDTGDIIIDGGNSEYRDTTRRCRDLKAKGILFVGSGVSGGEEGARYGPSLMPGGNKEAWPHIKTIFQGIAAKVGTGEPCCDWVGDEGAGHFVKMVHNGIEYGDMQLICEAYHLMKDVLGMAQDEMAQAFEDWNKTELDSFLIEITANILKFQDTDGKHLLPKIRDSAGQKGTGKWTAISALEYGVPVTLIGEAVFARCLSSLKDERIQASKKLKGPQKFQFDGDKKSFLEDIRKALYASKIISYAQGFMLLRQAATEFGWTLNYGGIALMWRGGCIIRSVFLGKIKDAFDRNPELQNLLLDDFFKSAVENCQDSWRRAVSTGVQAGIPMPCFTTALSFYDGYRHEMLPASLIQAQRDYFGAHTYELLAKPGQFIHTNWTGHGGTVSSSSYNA
smiles,measurement,setting,value
O=C1C=C2C(=CCOC2O)O1 (stereo not given),inhibition,[1],71.1%
same,score,[2],1.15
same,rescue above control,[3],-6.1
same,cytochrome c release ratio,[4],0.78
same,inhibition of aggregation,[5],0%
same,glutamate uptake change,[6],-4.18%
same,aggregation suppression score,[7],0.84
same,inhibition,[8],4.22% (inactive)
same,red/green cell ratio (normalised),[9],0.44 (inactive)
same,normalised cell number,[9]; [12],0.14
same,normalised cell number,[9]; [13],0.06
same,activity remaining,[10],124% (inactive)
same,luciferase signal,[11],3170 AU (active)
CC(C)CCCC1(C)C=Cc2c(O)c3c(c(CCC(C)C)c2O1)OC12C(CC4CC1C(C)(C)OC2(CCC(C)C(=O)O)C4O)C3=O (stereo not given),inhibition,[8],0.442% (inactive)
same,red/green cell ratio (normalised),[9],0.9 (inactive)
same,normalised cell number,[9]; [12],0.98
same,normalised cell number,[9]; [13],0.88
same,activity remaining,[10],98% (inactive)
same,luciferase signal,[11],76 AU (inactive)
COc1cccc(C=O)c1OC,inhibition,[8],7.48% (inactive)
same,red/green cell ratio (normalised),[9]; [14],1.04 (inactive)
same,normalised cell number,[9]; [12],0.98
same,normalised cell number,[9]; [13],1.02
same,activity remaining,[10],93.4% (inactive)
same,luciferase signal,[11],60 AU (inactive)
CCOC(=O)C1C(C=C(C)C)C1(C)C (stereo not given),inhibition,[8],-0.74% (inactive)
same,red/green cell ratio (normalised),[9],0.99 (inactive)
same,normalised cell number,[9]; [12],1.19
same,normalised cell number,[9]; [13],1.18
same,activity remaining,[10],107% (inactive)
same,luciferase signal,[11],60 AU (inactive)
COc1cc2c(cc1OC)[C@@H]1C(=O)c3ccc4oc(C(C)C)cc4c3O[C@@H]1CO2,inhibition,[8],4.17% (inactive)
same,red/green cell ratio (normalised),[9],0.79 (inactive)
same,normalised cell number,[9]; [12],1.25
same,normalised cell number,[9]; [13],0.98
same,activity remaining,[10],104% (inactive)
same,luciferase signal,[11],76 AU (inactive)
CC(C)=CCCC1(C)C=Cc2c(O)c3c(c(CC=C(C)C)c2O1)OC12C(CC4CC1C(C)(C)OC2(C/C=C(/C)C(=O)O)C4O)C3=O (stereo not given),inhibition,[8],-6.13% (inactive)
same,red/green cell ratio (normalised),[9],1.11 (inactive)
same,normalised cell number,[9]; [12],0.96
same,normalised cell number,[9]; [13],1.07
same,activity remaining,[10],119% (inactive)
same,luciferase signal,[11],96 AU (inactive)
CC(C)(C#N)O[C@@H]1O[C@H](CO)[C@@H](O)[C@H](O)[C@H]1O,inhibition,[8],5.98% (inactive)
same,red/green cell ratio (normalised),[9],0.8 (inactive)
same,normalised cell number,[9]; [12],0.84
same,normalised cell number,[9]; [13],0.67
same,activity remaining,[10],94.3% (inactive)
same,luciferase signal,[11],92 AU (inactive)
CC(=O)Oc1c2c(c(CC=C(C)C)c3c1C(=O)C1=C[C@@H]4CC5C(C)(C)OC(C/C=C(\C)C(=O)O)(C4=O)[C@@]15O3)OC(C)(CCC=C(C)C)C=C2 (stereo not given in full),inhibition,[8],23.4% (active)
same,red/green cell ratio (normalised),[9]; [14],0.83 (inactive)
same,normalised cell number,[9]; [12],1.18
same,normalised cell number,[9]; [13],0.98
same,activity remaining,[10],120% (inactive)
same,luciferase signal,[11],140 AU (inactive)
CC(=O)Oc1ccc(/C=C/c2cc(OC(C)=O)cc(OC(C)=O)c2)cc1,inhibition,[8],-2.26% (inactive)
same,red/green cell ratio (normalised),[9],1.01 (inactive)
same,normalised cell number,[9]; [12],0.98
same,normalised cell number,[9]; [13],1
same,activity remaining,[10],103% (inactive)
same,luciferase signal,[11],20 AU (inactive)
O=[N+]([O-])c1ccc(O)c([N+](=O)[O-])c1,inhibition,[8],-2.82% (inactive)
same,red/green cell ratio (normalised),[9],0.86 (inactive)
same,normalised cell number,[9]; [12],1.08
same,normalised cell number,[9]; [13],0.93
same,activity remaining,[10],110% (inactive)
same,luciferase signal,[11],44 AU (inactive)
COc1cc2occc2c2oc(=O)ccc12,inhibition,[8],11.9% (inactive)
same,red/green cell ratio (normalised),[9],1.13 (inactive)
same,normalised cell number,[9]; [12],1
same,normalised cell number,[9]; [13],1.14
same,activity remaining,[10],121% (inactive)
same,luciferase signal,[11],84 AU (inactive)
N#Cc1c(Cl)c(Cl)c(Cl)c(C#N)c1Cl,inhibition,[8],-66.6% (inactive)
same,red/green cell ratio (normalised),[9],0.93 (inactive)
same,normalised cell number,[9]; [12],0.04
same,normalised cell number,[9]; [13],0.04
same,activity remaining,[10],108% (inactive)
same,luciferase signal,[11],604 AU (active)
COc1cc2c(cc1-c1cc3cc4ccoc4cc3oc1=O)OCO2,inhibition,[8],0.213% (inactive)
same,red/green cell ratio (normalised),[9],0.88 (inactive)
same,normalised cell number,[9]; [12],0.99
same,normalised cell number,[9]; [13],0.87
same,activity remaining,[10],113% (inactive)
same,luciferase signal,[11],44 AU (inactive)

# — PubChem BioAssay
